From PubChem BioAssay
This is a sample that favours compounds with a hit; in the whole collection about 4.6% have one here.
D1 agonist: agonists of human D1 dopamine receptor. HEK293 T-REx D1 cells, calcium flux, agonist mode. 360,000 compounds, 1% hits. P21728. activation, % at 2 µM
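Agonism was scored from calcium flux recorded over 180 s (1 read/s) after pintool compound addition, following a 10-cycle baseline. Cells were inducible force-coupled HEK293 TREx D1, plated overnight at 30 C and loaded with no-wash calcium dye.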
D1 PAM: enhances dopamine response at the human D1 receptor. P21728. HEK293 TREx D1 cells, calcium flux, dopamine EC20 potentiation. AID 504651. 360,000 compounds, 0.036% hits. potentiation, % at 10 µM; in the data active means potentiation above about 30%
TRHR enhancer: allosterically enhances the human TRH receptor | 360,000 compounds, 0.66% hits | P34981 | TRHR cells, fluo-8 calcium fluorescence, EC20 TRH enhancement | enhancement, % at 2 µM; in the data active means enhancement above about 30%
Target sequence (P34981 whole entry, looked up): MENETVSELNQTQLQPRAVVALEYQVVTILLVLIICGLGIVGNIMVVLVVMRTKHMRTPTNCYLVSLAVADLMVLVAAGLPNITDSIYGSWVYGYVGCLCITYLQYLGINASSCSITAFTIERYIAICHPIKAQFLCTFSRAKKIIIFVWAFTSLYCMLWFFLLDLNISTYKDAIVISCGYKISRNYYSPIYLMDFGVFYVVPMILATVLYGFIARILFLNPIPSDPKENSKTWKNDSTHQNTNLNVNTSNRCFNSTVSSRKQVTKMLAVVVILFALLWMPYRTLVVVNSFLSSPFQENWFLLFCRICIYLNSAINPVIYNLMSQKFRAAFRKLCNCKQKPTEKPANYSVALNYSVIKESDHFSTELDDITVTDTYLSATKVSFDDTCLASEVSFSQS
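Enhancer read-out: after compound pinning and an initial kinetic agonist-mode read, an EC20 of TRH (10 nM final) was injected and fluo-8 calcium signal (Ex 480/Em 530) followed at 1 s/cycle for 100 cycles in TRHR-expressing cells.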
TRHR agonist: agonists of human TRH receptor. P34981. AID 493084. 360,000 compounds, 0.18% hits. TRHR cells, calcium flux fluo-8, FDSS agonist mode. activation, % at 2 µM
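Steps: seed TRHR cells overnight; add fluo-8 no-wash Ca dye, RT 30 min–1.5 h; record 10 s baseline; pin-transfer compounds; monitor fluorescence 1 cycle/s for the agonist window. Calcium increases flag candidate agonists.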
D1 antag: blocks dopamine activation of the human D1 receptor | P21728 | HEK293 TREx D1 cells, calcium flux, dopamine EC80; active compounds read low | activity change, negative = inhibition, % at 10 µM | 360,000 compounds, 3.2% hits; in the data active means activity change below about -30%
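Allosteric or orthosteric antagonism assessed as attenuation of the calcium response to EC80 dopamine, added 180 s after compound, in induced HEK293 Trex D1 cells loaded with no-wash calcium dye.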
Numbers stand for hits; . = inactive; / = no result given. Unless noted, no stated cut-off is given here; in the data, active means activation above about 30%; inactive means the rest.

SMILES	D1 agonist	D1 PAM	TRHR enhancer	TRHR agonist	D1 antag
Cc1ccc(Cl)cc1-n1c(CCC(=O)O)ccc1-c1cccs1	.	.	.	.	.
O=C(Nc1nccs1)C1CC=CCC1 (stereo unspecified)	.	.	.	.	.
Cc1csc2nc(COC(=O)c3ccc(NC(=O)C(C)C)cc3)cc(=O)n12	.	.	.	.	.
Cn1c(=O)nc2n(Cc3ccccc3)c3ccccc3cc-2c1=O	.	.	31	.	.
c1cncc(-c2nc(NCCCn3ccnc3)c3ccccc3n2)c1	.	.	.	.	-38.3
CCOC(=O)CC1C(=O)NCCN1c1nc2ccc(C)cn2c(=O)c1/C=C1\SC(=S)N(CC(C)C)C1=O (stereo unspecified)	320	.	.	63	.
Cc1ccccc1Cn1c(=O)n(-c2ccc(Cl)cc2)c(=O)c2c3c(sc21)CCCC3	.	.	.	.	.
COc1cc(NC(=O)CCc2c(C)nc3c(-c4ccc(F)cc4)c(C)nn3c2C)cc(OC)c1OC	.	.	.	.	-41
Cc1ccc(S(=O)(=O)NC(C)(C)CN2CCNCC2)cc1	.	.	.	.	.
CCn1c(=O)c(C(=O)NNC(=O)c2ccccc2Cl)c(O)c2ccccc21	66	.	.	.	.
COc1ccc(NC(=S)Nc2ccc3nccnc3c2)cc1	.	.	.	.	-33.8
N=c1oc2ccc(Br)cc2cc1C(=O)NCc1ccccc1	.	.	.	.	.
CCCCCCC1CCC(C(=O)Nn2c(C)nc3ccccc3c2=O)CC1 (stereo unspecified)	.	.	.	.	.
O=C(COC(=O)c1ccc(F)cc1Cl)NC(=O)NC1CCCC1	.	.	.	.	.
N#C/C(=C\c1coc2ccc(O)cc2c1=O)C(=O)Nc1nc2ccccc2s1	226.9	.	.	73.6	-52.1
O=C(NCc1ccco1)C1CCCN(c2nnc(-n3cccc3)s2)C1 (stereo unspecified)	.	.	.	.	-39
Cc1cc(C)nc(NS(=O)(=O)c2ccc(NC(=O)Cc3ccccc3)cc2)n1	.	.	36.4	.	.
COC(=O)c1c(NC(=O)CCCOc2ccc(C)cc2)sc2c1C(C(=O)OC)CC2 (stereo unspecified)	.	.	.	.	.
CCOc1ccc(N2CC(O)(c3ccc(F)cc3)[N+]3=C2CCCC3)cc1 (stereo unspecified)	.	.	.	.	-44.2
COc1ccc(N2C(=O)c3cccc4cccc(c34)C2=O)cc1	.	.	.	.	.
N#Cc1cc2ccccc2nc1N	.	.	.	.	.
Cc1cccn2c(=O)c(C(=O)NCc3ccc(F)cc3)c(O)nc12	.	.	.	.	.
Cc1ccc(C(=O)Nc2ccc(Br)cc2)cc1S(=O)(=O)NCc1ccccc1	.	.	.	.	.
COc1cccc(N2CCN(c3c4c(nc5ncnn35)CCC4)CC2)c1	.	.	.	.	-30
CCOC(=O)C1=C(O)/C(=C/c2cn(CC(=O)N3CCCC3)c3ccccc23)SC1=Nc1ccccc1	32	.	.	.	.
SMILES	D1 agonist	D1 PAM	TRHR enhancer	TRHR agonist	D1 antag
Cn1c(SCC(=O)N2CCOCC2)nc2c(c1=O)SCC2	.	.	.	.	.
CC(C)C1(CCNC(=O)c2cccs2)CCOC(C)(C)C1 (stereo unspecified)	.	.	.	.	.
Cc1cc(-c2ccc(C)c(S(=O)(=O)NCc3cccs3)c2)on1	.	.	.	.	.
CN(C)c1ccc(-c2nc3ccccc3n2C)cc1	.	.	.	.	.
CC(C)(C)c1ccc(C(=O)CS(=O)(=O)c2ccccc2)cc1	.	.	.	.	-38.1
Cc1cc(C)nc(NS(=O)(=O)c2ccc(NC(=O)COc3ccccc3)cc2)n1	.	.	.	.	.
Cc1ccc(NC(=O)Cn2cc3c(n2)CCCCC3)cc1	39.7	.	.	.	.
CCOC(=O)CC(NC(=O)Cn1nnc(-c2ccc(C(F)(F)F)cc2)n1)c1ccc(C)cc1 (stereo unspecified)	.	.	.	.	.
CN1CCc2c(sc3c2C(=O)NC(c2ccccc2)N3)C1 (stereo unspecified)	.	.	.	.	.
O=S(=O)(Cc1ccc(Cl)cc1)N1CCCCCC1	.	.	.	.	.
Cc1ccc(-n2c(C)cc(C=C(C#N)C#N)c2C)cc1	.	.	.	.	-46.5
CCOC(=O)c1c(NC(=O)C[n+]2ccc(Cc3ccccc3)cc2)sc(C)c1C	.	.	.	.	.
COc1cccc(C(C)NC(=S)NCc2ccc(F)cc2)c1 (stereo unspecified)	.	.	.	.	.
N#Cc1nc(Nc2cccc(-c3ccccc3)c2)nc(NC2CCCC2)n1	.	.	.	.	-31
O=C(CN1C(=O)c2ccccc2C1=O)NC1CCCCC1	.	.	.	.	.
O=C(NNC(=O)C1CCN(Cc2ccccc2)CC1)c1cccc(Cl)c1	.	.	.	.	-62
c1ccc(-c2noc(CSc3nnnn3-c3ccccc3)n2)cc1	.	.	.	.	-43
COc1cc(NC(=O)CC(c2ccc(C)cc2)N2Cc3ccccc3C2=O)cc(OC)c1 (stereo unspecified)	.	.	.	.	.
CCOc1cccc(C(=O)Nc2ccc3[nH]ncc3c2)c1	.	.	.	.	-31.7
COC(=O)c1ccc(CSc2ccc3nnc(-c4cccnc4)n3n2)o1	.	.	.	.	-46
O=[N+]([O-])c1ccccc1/C=C/CN1CCCCC1CO (stereo unspecified)	.	.	.	.	-33.8
Cc1cc(OCC(=O)Nc2sc3c(c2C(N)=O)CCCC3)ccc1C(C)C	.	.	.	.	.
COc1ccc(NC(=O)c2ccc(NC(=O)CSc3nc(N)cc(=O)[nH]3)cc2)cc1	.	.	.	.	-45.2
COCCCNC(=O)CCc1c(C)nc2cc(-c3ccc(Cl)cc3)nn2c1C	.	.	.	.	-54.0
CCOC(=O)C1=C(CN2CCC(C)CC2)NC(=O)NC1c1ccc(OC(C)C)cc1 (stereo unspecified)	.	.	.	.	.
SMILES	D1 agonist	D1 PAM	TRHR enhancer	TRHR agonist	D1 antag
Cc1ccccc1OCc1ccc(-c2nc(C#N)c(NCCCN(C)C)o2)o1	44	.	.	.	.
Cc1cc(C)nc(NS(=O)(=O)c2ccc(NC(=O)COc3ccc(Cl)cc3C)cc2)n1	.	.	.	.	-48.6
Cc1cccc(C)c1N1CCN(C(=O)Nc2ccc3c(c2)OCCO3)CC1	.	.	.	.	-34
CCOC(=O)CN=C1CC(C)(C)CC2=C1Sc1ncnc(N(C)C)c1N2	.	.	.	.	-42.1
COc1ccc(C(=O)NC2(C(F)(F)F)C(=O)NC(C)=C2C#N)cc1OC (stereo unspecified)	.	.	.	.	.
Cc1c(NC(=O)c2cc3c(s2)-c2ccccc2OC3)cccc1[N+](=O)[O-]	.	.	.	.	-39.7
COC(=O)C(/C=N/OCc1ccc([N+](=O)[O-])cc1)NC(=O)c1ccccc1 (stereo unspecified)	30.2	.	.	.	.
